# From PubChem BioAssay (EPA / NIEHS)
# Results filed as inconclusive are left out. Active and inactive are the calls of the source. The calls were made as follows, unless noted: active = hit-call score of the fitted dose curve at least 0.9, where 1 is the maximum; inconclusive = response in the unintended direction; inactive = score below 0.9.
# What was measured:
# [1] = molecular target: Cellular tumor antigen p53 (Homo sapiens) (UniProt P04637); assay: TOX21_p53_BLA_p2_ratio: Tox21 HCT-116 p53 Agonism Beta-lactamase Assay, Ratio, Phase 2 (AID 2283592)
# Summary of the method: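 Readout: blue/green (460/530 nm) FRET emission ratio after 2 h CCF4-AM loading at room temperature, excitation 405 nm. HCT116 p53 bla cells, 16 h compound exposure at 37C, 5% CO2; agonist direction fitted against DMSO baseline.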
# [2] = molecular target: Cellular tumor antigen p53 (Homo sapiens) (UniProt P04637); assay: TOX21_p53_BLA_p3_ratio: Tox21 HCT-116 p53 Agonism Beta-lactamase Assay, Ratio, Phase 3 (AID 2283596)
# Summary of the method: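 Cells were seeded at 4000/well, rested 5 h at 37C, then dosed with DMSO compound solutions (217-fold dilution) for 16 h. CCF4-AM substrate was loaded for 2 h at room temperature, and the 460/530 nm emission ratio was fitted for gain of signal versus DMSO.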
# [3] = TOX21_p53_BLA_p4_viability: Viability Assessment in the Tox21 HCT-116 p53 Agonism Beta-lactamase Assay, Phase 4 (AID 2283597);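 also: hits lower the luminescence signal meaning cytotoxicity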
# Summary of the method: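 ATP content by CellTiter-Glo luminescence, 30 min RT, read after the beta-lactamase ratio step. Cells: HCT116, 4000/well, compound added after 5 h, exposure 16 h at 37C. Signal loss = reduced viability.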
# [4] = molecular target: Cellular tumor antigen p53 (Homo sapiens) (UniProt P04637); assay: TOX21_p53_BLA_p5_ratio: Tox21 HCT-116 p53 Agonism Beta-lactamase Assay, Ratio, Phase 5 (AID 2283599)
# Summary of the method: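 Beta-lactamase reporter ratio (blue 460 nm over green 530 nm, 405 nm excitation) after 2 h CCF4-AM loading, in HCT-116 cells exposed 16 h at 37 C to compounds pinned at 217-fold dilution. Increases relative to DMSO baseline scored.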
# [5] = molecular target: Cellular tumor antigen p53 (Homo sapiens) (UniProt P04637); assay: TOX21_p53_BLA_p4_ratio: Tox21 HCT-116 p53 Agonism Beta-lactamase Assay, Ratio, Phase 4 (AID 2283601)
# Summary of the method: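 Signal is the blue/green (460nm/530nm) ratio of cleaved versus uncleaved CCF4-AM substrate, read after 2 h substrate loading. Cells were HCT116 carrying the p53-responsive beta-lactamase reporter, dosed 16 h at 37C, 5% CO2; CellTiter-Glo measured in parallel.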
# [6] = TOX21_p53_BLA_p5_viability: Viability Assessment in the Tox21 HCT-116 p53 Agonism Beta-lactamase Assay, Phase 5 (AID 2283600)
# Summary of the method: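 ATP luminescence (CellTiter-Glo, 30 min, RT) served as the viability read-out, with loss of signal indicating cytotoxicity. Compounds in DMSO were pinned at a 217-fold dilution onto 4000 cells/well and incubated 16 h, 37C.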
# [7] = ACEA_ER_AUC_viability: ACEA Biosciences xCELLigence Real-Time Cell Analysis on Estrogen Receptor Agonism for Viability (AID 2283782);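 also: hit means loss of impedance signal meaning reduced cell growth or viability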
# Summary of the method: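 Viability endpoint: reduced impedance area under the curve relative to DMSO, recorded by real-time electrode sensing over ~80 h of continuous exposure. Duplicate plates of T47D in hormone-depleted medium; eight concentrations, 1:4 dilutions, 100 uM maximum.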
# [8] = CCTE_Harrill_HTTr_Viability_MCF7: CCTE's 6-hour Cell Viability Assessment for the High-Throughput Transcriptomics (HTTr) Platform, in MCF-7 cells cultured in DMEM + 10% fetal bovine serum, Harrill Lab (AID 2284010; active = hit-call score of the fitted dose curve at least 0.9, where 1 is the maximum; inactive = score below 0.9)
# Summary of the method: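 PI exclusion, high-content imaging; 8-pt dilution series, 6 h exposure; bidirectional fit vs DMSO (neg. ctrl/baseline); gain of signal = loss of membrane integrity.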
# [9] = CCTE_Harrill_HTTr_CellCount_MCF7: CCTE's Cell Proliferation Assessment for the High-Throughput Transcriptomics (HTTr) Platform, Harrill Lab (AID 2284012);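 also: count of Hoechst-stained nuclei per well by high-content imaging in MCF-7 cells; cells exposed to compound for six hours; intended direction is loss of nuclei count meaning fewer cells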
# Summary of the method: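 Readout: Hoechst nuclear count by high-content imaging. MCF-7, 8-point dilution series, 6 h exposure. Bidirectional fit vs DMSO baseline.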
# Sequence of Cellular tumor antigen p53 (Homo sapiens) (P04637 whole entry, looked up): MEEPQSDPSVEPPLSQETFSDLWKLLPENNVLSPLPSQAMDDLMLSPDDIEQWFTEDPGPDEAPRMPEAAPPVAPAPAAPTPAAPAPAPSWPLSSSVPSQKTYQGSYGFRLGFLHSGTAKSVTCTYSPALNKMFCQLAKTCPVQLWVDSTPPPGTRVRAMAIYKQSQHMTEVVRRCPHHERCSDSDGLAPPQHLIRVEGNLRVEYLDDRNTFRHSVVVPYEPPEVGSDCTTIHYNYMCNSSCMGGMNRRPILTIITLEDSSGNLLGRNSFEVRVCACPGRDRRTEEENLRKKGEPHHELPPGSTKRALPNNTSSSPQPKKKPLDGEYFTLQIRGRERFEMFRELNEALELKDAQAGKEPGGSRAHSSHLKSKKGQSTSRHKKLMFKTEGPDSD
smiles,measurement,setting,value
O=C(Nc1cccc(C2=NCCN2)c1)Nc1cccc(C2=NCCN2)c1,outcome,[1],inactive
same,outcome,[2],inactive
same,outcome,[3],inactive
same,outcome,[4],inactive
same,outcome,[5],inactive
CCCCCCCC/C=C\CCCCCCCC(N)=O,outcome,[1],inactive
same,outcome,[2],inactive
same,outcome,[3],inactive
same,outcome,[4],inactive
same,outcome,[5],inactive
O=C(O)CCCCCCC(=O)O,outcome,[1],inactive
same,outcome,[2],inactive
same,outcome,[3],inactive
same,outcome,[4],inactive
same,outcome,[5],inactive
Cc1ccc(N(CC2=NCCN2)c2cccc(O)c2)cc1,AC50,[1],31 µM (active)
same,outcome,[2],inactive
same,outcome,[3],inactive
same,outcome,[4],inactive
same,AC50,[5],30.4 µM (active)
CNC(=O)NC,outcome,[1],inactive
same,outcome,[2],inactive
same,outcome,[3],inactive
same,outcome,[4],inactive
same,outcome,[5],inactive
Cc1ccccc1N=O,outcome,[1],inactive
same,outcome,[2],inactive
same,outcome,[3],inactive
same,outcome,[4],inactive
same,outcome,[5],inactive
CNC(=O)[C@H](Cc1c[nH]c2ccccc12)NC(=O)[C@@H](CC(=O)NO)CC(C)C,outcome,[1],inactive
same,outcome,[2],inactive
same,outcome,[3],inactive
same,outcome,[4],inactive
same,outcome,[6],inactive
same,outcome,[5],inactive
Cc1ccnc2c1NC(=O)c1cccnc1N2C1CC1,outcome,[1],inactive
same,outcome,[2],inactive
same,outcome,[3],inactive
same,outcome,[4],inactive
same,outcome,[6],inactive
same,outcome,[5],inactive
CC(=O)Nc1cccc(N)c1,AC50,[1],84.4 µM (active)
same,outcome,[2],inactive
same,outcome,[3],inactive
same,outcome,[4],inactive
same,AC50,[5],79.2 µM (active)
CCCCCCCCCCCCCCCCI,outcome,[1],inactive
same,outcome,[2],inactive
same,outcome,[3],inactive
same,outcome,[4],inactive
same,outcome,[5],inactive
CN1CCC[C@@H]1CCO[C@](C)(c1ccccc1)c1ccc(Cl)cc1,outcome,[1],inactive
same,outcome,[2],inactive
same,outcome,[3],inactive
same,outcome,[4],inactive
same,outcome,[6],inactive
same,outcome,[5],inactive
ClC(Cl)Cl,outcome,[1],inactive
same,outcome,[2],inactive
same,outcome,[3],inactive
same,outcome,[4],inactive
same,outcome,[6],inactive
same,outcome,[5],inactive
C=C(C)C(=O)OC,outcome,[1],inactive
same,outcome,[2],inactive
same,outcome,[3],inactive
same,outcome,[4],inactive
same,outcome,[5],inactive
NS(=O)(=O)c1ccc(C(=O)O)cc1,outcome,[1],inactive
same,outcome,[2],inactive
same,outcome,[3],inactive
same,outcome,[4],inactive
same,outcome,[5],inactive
CC(=O)c1ccc2ccc3ccccc3c2c1,AC50,[1],85.8 µM (active)
same,outcome,[2],inactive
same,outcome,[3],inactive
same,AC50,[4],80.9 µM (active)
same,AC50,[5],78.9 µM (active)
CC(Cc1cccc(C(F)(F)F)c1)NCCOC(=O)c1ccccc1 (stereo not drawn),outcome,[1],inactive
same,outcome,[2],inactive
same,outcome,[3],inactive
same,outcome,[4],inactive
same,outcome,[5],inactive
FC(F)(F)c1cccc(Cl)c1,outcome,[1],inactive
same,outcome,[2],inactive
same,outcome,[3],inactive
same,outcome,[4],inactive
same,outcome,[6],inactive
same,outcome,[5],inactive
Cc1c[nH]c2ccccc12,outcome,[1],inactive
same,outcome,[2],inactive
same,outcome,[3],inactive
same,outcome,[4],inactive
same,outcome,[6],inactive
same,outcome,[5],inactive
CN1CCCN(C(c2ccccc2)c2ccc(Cl)cc2)CC1 (stereo not drawn),outcome,[1],inactive
same,outcome,[2],inactive
same,AC50,[3],34.8 µM (active)
same,outcome,[4],inactive
same,outcome,[6],inactive
same,outcome,[5],inactive
CS(=O)(=O)c1ccc([C@@H](O)[C@@H](COC(=O)CN)NC(=O)C(Cl)Cl)cc1,outcome,[1],inactive
same,outcome,[2],inactive
same,outcome,[3],inactive
same,outcome,[6],inactive
O=C(O)CCc1ccccc1,outcome,[1],inactive
same,outcome,[2],inactive
same,outcome,[3],inactive
same,outcome,[4],inactive
same,outcome,[6],inactive
same,outcome,[5],inactive
same,outcome,[7],inactive
same,outcome,[8],inactive
same,outcome,[9],inactive
Nc1c2c(nc3ccccc13)CCCC2O (stereo not drawn),outcome,[1],inactive
same,outcome,[2],inactive
same,outcome,[3],inactive
same,outcome,[4],inactive
same,outcome,[5],inactive
CC1(C)OC(=O)NC1=O,outcome,[1],inactive
same,outcome,[2],inactive
same,outcome,[3],inactive
same,outcome,[4],inactive
same,outcome,[6],inactive
same,outcome,[5],inactive
COc1ccc(/C=C/C(=O)O)cc1,outcome,[1],inactive
same,outcome,[2],inactive
same,outcome,[3],inactive
same,outcome,[4],inactive
same,outcome,[6],inactive
same,outcome,[5],inactive
COc1ccc2c(c1OC)C(=O)O[C@@H]2[C@H]1c2c(cc3c(c2OC)OCO3)CCN1C,outcome,[1],inactive
same,outcome,[2],inactive
same,outcome,[3],inactive
same,outcome,[4],inactive
same,outcome,[5],inactive
COc1ccc(/C=C/c2cc(OC)cc(=O)o2)cc1,outcome,[1],inactive
same,outcome,[2],inactive
same,outcome,[3],inactive
same,outcome,[4],inactive
same,outcome,[5],inactive
CCNC(=O)C1CC(C)CCC1C(C)C (stereo not drawn),outcome,[1],inactive
same,outcome,[2],inactive
same,outcome,[3],inactive
same,outcome,[4],inactive
same,outcome,[5],inactive
O=C(N=NC(=O)OCc1ccccc1)OCc1ccccc1,outcome,[1],inactive
same,outcome,[2],inactive
same,outcome,[3],inactive
same,outcome,[4],inactive
same,outcome,[6],inactive
same,outcome,[5],inactive
CC=C(Cl)Cl,outcome,[1],inactive
same,outcome,[2],inactive
same,outcome,[3],inactive
same,outcome,[4],inactive
same,outcome,[5],inactive
CN(C)CCC=C1c2ccccc2C=Cc2ccccc21,outcome,[1],inactive
same,outcome,[2],inactive
same,outcome,[3],inactive
same,outcome,[4],inactive
same,outcome,[5],inactive
COC(=O)CS,outcome,[1],inactive
same,outcome,[2],inactive
same,outcome,[3],inactive
same,outcome,[4],inactive
same,outcome,[5],inactive
OCl,outcome,[1],inactive
same,outcome,[2],inactive
same,outcome,[3],inactive
same,outcome,[4],inactive
same,outcome,[5],inactive
CC(C)COC(=O)OCN1C(=O)CN(CCN2CC(=O)N(COC(=O)OCC(C)C)C(=O)C2)CC1=O,AC50,[1],4.1 µM (active)
same,AC50,[2],4.07 µM (active)
same,outcome,[3],inactive
same,AC50,[4],7.4 µM (active)
same,AC50,[5],3.05 µM (active)
OCc1c2ccccc2cc2ccccc12,outcome,[1],inactive
same,outcome,[2],inactive
same,outcome,[3],inactive
same,outcome,[4],inactive
same,outcome,[5],inactive
